# Results from ChEMBL document CHEMBL3433997, “St. Jude Leishmania screening dataset” (2016).
# Assays:
# Format in all cases: functional
# [1] = target: Solute carrier family 2, facilitated glucose transporter member 1 (Homo sapiens) (UniProt P11166); assay: ST_JUDE_LEISH: Cytotoxicity at 2uM final concentration against transgenic Leishmania Mexicana promastigotes LmGLUT1 that are glucose transport deficient and complemented with the human glucose transporter GLUT1. Activity is measured by DNA content using SYBR green in vitro
# Sequence of Solute carrier family 2, facilitated glucose transporter member 1 (Homo sapiens) (P11166 whole entry): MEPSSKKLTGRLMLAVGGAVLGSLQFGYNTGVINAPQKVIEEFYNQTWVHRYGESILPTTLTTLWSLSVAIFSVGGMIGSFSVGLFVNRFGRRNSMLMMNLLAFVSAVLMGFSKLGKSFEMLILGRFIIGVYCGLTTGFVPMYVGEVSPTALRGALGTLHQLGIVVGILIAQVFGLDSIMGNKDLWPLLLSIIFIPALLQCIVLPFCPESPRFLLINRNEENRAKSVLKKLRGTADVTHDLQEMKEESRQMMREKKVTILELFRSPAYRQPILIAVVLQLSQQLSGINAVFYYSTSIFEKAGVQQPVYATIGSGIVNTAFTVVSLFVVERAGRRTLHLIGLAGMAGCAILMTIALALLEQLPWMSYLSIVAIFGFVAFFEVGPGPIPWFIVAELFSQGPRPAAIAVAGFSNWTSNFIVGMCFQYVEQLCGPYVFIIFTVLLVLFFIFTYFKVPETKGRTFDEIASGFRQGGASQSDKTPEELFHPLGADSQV
# [2] = target: Hexose transporter 1 (Plasmodium falciparum) (UniProt O97467); assay: ST_JUDE_LEISH: Cytotoxicity at 2uM final concentration against transgenic Leishmania Mexicana promastigotes LmPfHT that are glucose transport deficient and complemented with the Plasmodium falciparum hexose transporter. Activity is measured by DNA content using SYBR green in vitro
# [3] = target: Glucose transporter (Leishmania mexicana) (UniProt O61059); assay: ST_JUDE_LEISH: Cytotoxicity at 2uM final concentration against transgenic Leishmania Mexicana promastigotes LmGT2 that are glucose transport deficient and complemented with the L. Mexicana glucose transporter 2. Activity is measured by DNA content using SYBR green in vitro
Compound,inhibition [1] [%],inhibition [2] [%],inhibition [3] [%]
CC(C)(C)C1=CC(=NNC(=O)c2ccncc2)C=C(C(C)(C)C)C1=O,11.8,14,-0.13
Cc1ncsc1CCN1C(=O)CC2(C1=O)C(=O)N(Cc1ccccc1)c1ccc(Cl)cc12 (stereo unspecified),1.9,2.58,-1.17
CCN(CC)Cc1cccc(-c2cc3c(-c4ccc(C(=O)O)c(C(C)C)c4)ccnc3[nH]2)c1OC,12,8.43,7.3
O=C(NC1CCN(CC2(c3ccc(Cl)cc3)CCCCC2)CC1)c1cc[nH]n1,3.86,2.9,3.61
COc1cc(OC)cc(-c2nn(-c3ccc([N+](=O)[O-])cc3C#N)c(=S)n2CC2CCCO2)c1 (stereo unspecified),2.04,1.07,-7.78
CN1CCN(Cc2ccc(-c3cccc(-c4nc5ccccc5[nH]4)c3)cc2)CC1,1.13,0.78,-2.4
NC1=NC(Cc2ccccc2)(c2ccncc2)C(=O)N1CCCc1ccccc1 (stereo unspecified),3.32,3.32,2.03
CCn1c(Cc2ccccc2)nnc1SCC(=O)N1c2ccccc2Sc2ccccc21,4.01,3.52,2.39
CC(C)CCNC(=N)c1ccc(OCCCCCOc2ccc(C(=N)NCCC(C)C)cc2)cc1,12.4,12.5,8.15
C[C@H]1CN(Cc2cccc(-c3cc(CNC(=O)c4cccc(CN5CCN(CCOc6ccccc6)CC5)c4)ccc3F)c2)CCN1,0.77,0.96,2.94
CC(C)(C)c1ccc(CN2CCC(CNC(=O)c3cc(-c4cccc(F)c4)cs3)C2)cc1 (stereo unspecified),4.3,4.53,4.16
COc1cc2nc(N3CCC(CNC(=O)c4cc(Br)c(Br)s4)CC3)nc(N)c2cc1OC,9.57,9.82,6.92
Cc1ccc(S(=O)(=O)NC2CCN(CCNC(=O)Nc3cc(C)nc4ccccc34)C2)cc1 (stereo unspecified),4.78,4.12,0.31
COc1ccc(-c2cnc3ccc(NCc4ccc(S(N)(=O)=O)cc4)nn23)cc1,3.11,3.14,12.6
CC(C)NCc1cccc(-c2cccc(-c3nc4ccccc4[nH]3)c2)c1,-1.73,0.59,-1.69
Cc1c(Cc2ccc(C(C)C)cc2)cnc2nc(N)nc(N)c12,1.34,0.5,1.42
O=C(c1cc(C(=O)NC2CCCCC2)c(=O)n(C2CCCCC2)c1)c1cc(F)ccc1O,2.83,1.22,1.41
